# Results filed as inconclusive are left out. For some of these results: Potency and affinity values are given separately. Active and inactive are the calls of the source.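 How the source made its calls, unless noted: active means at least 20% inhibition of 6-phosphogluconate dehydrogenase activity; inactive means the rest.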
# Legend:
# [1] = blockers of polyQ-driven CASP3 activation – cell-based (AID 1583); settings: polyglutamine-induced caspase-3 activation, cell assay; stronger effect = higher value;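 tested at 10 µM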
# [2] = yeast 75Q aggregation reduction – 75Q-TubU reporter (AID 1593); settings: Yeast 75Q polyglutamine aggregation reporter
# [3] = restoration of touch response, mutant HTT neurons – whole organism, C. elegans mechanosensory neurons, N-terminal huntingtin (AID 1599); settings: C. elegans polyQ-huntingtin mechanosensory neurons, stronger effect = higher value
# [4] = blockers of cytochrome c efflux from mitochondria – biochemical, purified mitochondria (AID 1603); settings: stronger effect = lower value;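 further: mouse liver mitochondria challenged with calcium chloride; signal normalized to the plate average as 100%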
# [5] = polyglutamine aggregate formation blockers (AID 1604); settings: polyglutamine-induced protein aggregation inhibition assay; stronger effect = higher value; tested at 2.5 µM
# [6] = glutamate transport activators, MN-1 cells, MN-1 cell line (AID 1612); settings: MN-1 motor neuron cells, stronger effect = higher value;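 further: tested at 1 µM final; 0% = mean of DMSO vehicle wells on each plate; positive means more glutamate uptake than control and negative means less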
# [7] = GFP-Q80 aggregate reduction, neuronal-like cells, cell-based, NGF-treated PC12, GFPQ80 (AID 1614); settings: PC12 NGF-treated GFP-polyQ80 inclusion reduction;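 further: lower means fewer inclusions and 0 means no inclusions at all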
# [8] = 75Q-TubH aggregate inhibition, S. cerevisiae, yeast (AID 1616); settings: S. cerevisiae 75Q-TubH polyglutamine aggregation suppression; stronger effect = higher value
# [9] = target: 6-phosphogluconate dehydrogenase, decarboxylating (Homo sapiens) (UniProt P52209); experiment: inhibition of human phosphogluconate dehydrogenase – biochemical, recombinant enzyme, NADPH absorbance, primary screen (AID 1159550); settings: recombinant 6PGD, NADPH absorbance 341 nm; at 10 µM; stronger effect = higher value
# [10] = P. berghei load reduction in hepatocytes – cell-based, HepG2, luciferase luminescence, HepG2 viability, primary screen (AID 624349; in the data active means parasite load remaining mostly below about 12%, no sharp cut-off; inactive means mostly above about 10%;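 further: 100% = mean of DMSO negative control wells on the same plate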); settings: P. berghei liver stage in HepG2, luciferase luminescence, concentration not given here; parasite load remaining: stronger effect = lower value; viability: measured here: HepG2 viability without parasites
# [11] = target: Mitogen-activated protein kinase 7 (Homo sapiens) (UniProt Q13164); experiment: Gal4-ERK5 driven luciferase induction – cell-based, HTS, primary screen (AID 1508626;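 active means luciferase signal above three times the same-plate solvent-only control wells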;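 further: luciferase driven by Gal4-ERK5 fusion binding five Gal4 sites before minimal TATA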); settings: HeLa Gal4-ERK5 transactivation, 18 h, at 5 µM, stronger effect = higher value
# [12] = rescue of PC12 cells from polyQ htt toxicity – LDH release (AID 1610); settings: PC12 mutant huntingtin toxicity, final LDH at 4 uM, stronger effect = lower value
# [13] = signal quenchers or enhancers, Cy5 substrate/SSB – biochemical, NIH Clinical Collection, E. coli SSB, artefact control for HCV NS3 helicase inhibitor project (AID 743268; call rule not given here); settings: Cy5-oligo bound E. coli SSB, fluorescence interference
# [14] = system: Hepatitis C virus NS3 helicase; experiment: blockers of NS3h binding to DNA – biochemical, fluorescence polarization, NIH Clinical Collection, primary screen (AID 743270; call rule not given here); settings: NS3 helicase binding to Cy5-dT15 DNA, stronger effect = higher value, concentration not given here
# [15] = target: Single-stranded DNA-binding protein (Escherichia coli (strain K12)) (UniProt P0AGE0); experiment: SSB-ssDNA binding inhibitors – biochemical, fluorescence polarization, NIH Clinical Collection, counter-screen for HCV NS3 helicase inhibitor project (AID 743271; in the data active means inhibition above about 28%); settings: E. coli SSB-DNA binding, stronger effect = higher value, concentration not given here
# [16] = compounds distorting NS3 helicase fluorescence signal – biochemical, NIH Clinical Collection, artefact control for HCV NS3 helicase inhibitor project (AID 743272; call rule not given here;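 further: HCV NS3 helicase with a Cy5 labelled single stranded DNA probe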); settings: fluorescence interference counterscreen, HCV NS3 helicase assay; stronger effect = lower value
# Sequence of 6-phosphogluconate dehydrogenase, decarboxylating (Homo sapiens) (P52209 whole entry, looked up): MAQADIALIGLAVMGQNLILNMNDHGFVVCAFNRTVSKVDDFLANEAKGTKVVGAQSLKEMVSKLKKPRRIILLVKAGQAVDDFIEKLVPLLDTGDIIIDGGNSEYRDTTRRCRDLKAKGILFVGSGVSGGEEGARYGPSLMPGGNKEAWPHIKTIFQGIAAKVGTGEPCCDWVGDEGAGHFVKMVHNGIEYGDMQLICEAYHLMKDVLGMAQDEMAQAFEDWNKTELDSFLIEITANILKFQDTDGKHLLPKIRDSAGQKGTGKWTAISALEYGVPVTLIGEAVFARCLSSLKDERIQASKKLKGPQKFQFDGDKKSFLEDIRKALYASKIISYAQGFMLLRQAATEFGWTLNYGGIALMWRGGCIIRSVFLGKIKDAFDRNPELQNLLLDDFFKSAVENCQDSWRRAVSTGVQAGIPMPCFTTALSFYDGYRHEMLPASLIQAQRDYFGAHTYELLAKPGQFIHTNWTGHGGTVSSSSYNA
# Sequence of Mitogen-activated protein kinase 7 (Homo sapiens) (Q13164 whole entry, looked up, the tested form may be a part): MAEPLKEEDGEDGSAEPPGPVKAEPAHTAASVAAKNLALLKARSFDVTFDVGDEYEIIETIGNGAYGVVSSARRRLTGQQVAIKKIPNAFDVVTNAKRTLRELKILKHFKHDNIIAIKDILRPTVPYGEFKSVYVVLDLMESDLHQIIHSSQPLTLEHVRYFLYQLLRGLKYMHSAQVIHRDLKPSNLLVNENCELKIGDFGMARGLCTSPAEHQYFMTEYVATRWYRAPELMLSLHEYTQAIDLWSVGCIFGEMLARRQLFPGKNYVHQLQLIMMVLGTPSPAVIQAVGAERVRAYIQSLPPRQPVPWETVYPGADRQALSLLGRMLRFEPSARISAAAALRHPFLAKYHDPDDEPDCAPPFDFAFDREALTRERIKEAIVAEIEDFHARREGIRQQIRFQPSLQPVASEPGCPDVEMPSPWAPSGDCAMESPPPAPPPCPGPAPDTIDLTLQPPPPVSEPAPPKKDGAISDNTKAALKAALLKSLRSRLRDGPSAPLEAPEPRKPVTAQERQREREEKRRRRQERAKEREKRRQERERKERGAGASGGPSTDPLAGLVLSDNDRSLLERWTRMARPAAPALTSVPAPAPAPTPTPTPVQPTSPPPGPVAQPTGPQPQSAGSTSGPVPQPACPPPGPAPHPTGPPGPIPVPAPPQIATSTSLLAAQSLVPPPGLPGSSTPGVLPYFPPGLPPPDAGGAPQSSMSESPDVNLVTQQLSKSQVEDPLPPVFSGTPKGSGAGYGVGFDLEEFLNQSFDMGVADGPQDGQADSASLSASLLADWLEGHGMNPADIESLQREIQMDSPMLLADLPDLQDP
smiles,measurement,setting,value
O=C(O)c1cc(O)ccc1O,inhibition,[1],-0.2%
same,score,[2],0.92
same,rescue above control,[3],-5.86
same,cytochrome c release ratio,[4],0.99
same,inhibition of aggregation,[5],72.2%
same,glutamate uptake change,[6],-11.6%
same,inclusion score,[7],2
same,aggregation suppression score,[8],0.337
same,inhibition,[9],-15.2% (inactive)
COc1ccc(/C=C/c2cc(O)cc(O[C@@H]3O[C@H](CO)[C@@H](O)[C@H](O)[C@H]3O)c2)cc1O,inhibition,[1],4.89%
same,score,[2],1.27
same,rescue above control,[3],-0.21
same,cytochrome c release ratio,[4],0.78
same,inhibition of aggregation,[5],12.9%
same,glutamate uptake change,[6],4.82%
same,inclusion score,[7],2
same,aggregation suppression score,[8],1.41
same,inhibition,[9],-5.87% (inactive)
CCC(C)C(N)C(=O)N1CCCC1C(=O)NC(C(=O)O)C(C)CC (stereo not given),inhibition,[1],-6.01%
same,score,[2],1.3
same,rescue above control,[3],1.96
same,cytochrome c release ratio,[4],0.74
same,inhibition of aggregation,[5],14.9%
same,glutamate uptake change,[6],11.9%
same,inclusion score,[7],2
same,aggregation suppression score,[8],1.44
same,inhibition,[9],-1.23% (inactive)
O=C(CCCCCCCCCCCCC1CCCC1)Nc1ccc(S(=O)(=O)c2ccc(NC(=O)CCCCCCCCCCCCC3CCCC3)cc2)cc1,parasite load remaining,[10],65.7% (inactive)
same,viability,[10],90.8%
same,inhibition,[9],6.93% (inactive)
same,luciferase signal,[11],32 AU (inactive)
CSCCC(N)C(=O)NC(CC(C)C)C(=O)NC(Cc1ccccc1)C(=O)O (stereo not given),inhibition,[1],18.9%
same,score,[2],1.68
same,rescue above control,[3],2.33
same,cytochrome c release ratio,[4],0.77
same,inhibition of aggregation,[5],67.8%
same,glutamate uptake change,[6],4.95%
same,inclusion score,[7],2
same,aggregation suppression score,[8],1.32
same,inhibition,[9],9.25% (inactive)
CCOC(=O)C(Cc1ccc(O)cc1)NC(C)=O (stereo not given),inhibition,[1],-16.6%
same,score,[2],1.58
same,rescue above control,[3],3.83
same,cytochrome c release ratio,[4],0.88
same,inhibition of aggregation,[5],-1.73%
same,glutamate uptake change,[6],-5.84%
same,inclusion score,[7],2
same,aggregation suppression score,[8],0.981
same,parasite load remaining,[10],109% (inactive)
same,viability,[10],69%
same,inhibition,[9],-22.2% (inactive)
same,luciferase signal,[11],72 AU (inactive)
CC(=O)O[C@H]1CC[C@@]2(C)[C@H](CC[C@@H]3[C@@H]2CC[C@]2(C)[C@@H]4[C@H](C[C@@H]32)O[C@]2(CC[C@@H](C)CO2)[C@H]4C)C1,inhibition,[9],13.5% (inactive)
same,luciferase signal,[11],44 AU (inactive)
O=c1oc2ccccc2cc1O,inhibition,[9],15.9% (inactive)
same,luciferase signal,[11],36 AU (inactive)
CC1(C)C2CC(=O)O[C@@]3(C)C4=CC(=O)O[C@@H](c5ccoc5)[C@]4(C)CCC3[C@@]2(C)C=C[C@H]1O (stereo not given in full),inhibition,[9],9.39% (inactive)
same,luciferase signal,[11],20 AU (inactive)
CC(=O)O[C@@H]1C[C@H]2C(C)(C)[C@@H](O)CC[C@]2(C)[C@H]2CC[C@@]3(C)[C@H](c4ccoc4)OC(=O)[C@H]4O[C@]43[C@@]21C,inhibition,[9],-6.19% (inactive)
same,luciferase signal,[11],108 AU (inactive)
COC(=O)[C@]1(C)CCC[C@]2(C)c3ccc(C(C)C)cc3C(=O)CC12 (stereo not given in full),inhibition,[9],13.7% (inactive)
same,luciferase signal,[11],32 AU (inactive)
CC(C)=CCC1=C(O)c2ccccc2C(=O)C1=O,inhibition,[1],-24.2%
same,score,[2],0.21
same,rescue above control,[3],6.74
same,cytochrome c release ratio,[4],0.7
same,inhibition of aggregation,[5],77.5%
same,normalised LDH release,[12],0.727
same,glutamate uptake change,[6],-3.48%
same,inclusion score,[7],2
same,aggregation suppression score,[8],0.0579
same,parasite load remaining,[10],85.5% (inactive)
same,viability,[10],63.9%
same,inhibition,[9],-1.8% (inactive)
same,luciferase signal,[11],60 AU (inactive)
CSCCC(NC=O)C(=O)NC(CC(C)C)C(=O)NC(Cc1ccccc1)C(=O)O (stereo not given),score,[2],1
same,rescue above control,[3],6.28
same,cytochrome c release ratio,[4],1.31
same,inhibition of aggregation,[5],53.9%
same,glutamate uptake change,[6],14.5%
same,inclusion score,[7],1
same,aggregation suppression score,[8],1.49
same,inhibition,[9],3.38% (inactive)
CC12CCC3c4ccc(OCc5ccccc5)cc4CCC3C1C[C@@H](O)[C@@H]2O (stereo not given in full),inhibition,[1],-24.8%
same,score,[2],-1.62
same,rescue above control,[3],18.3
same,cytochrome c release ratio,[4],1.14
same,inhibition of aggregation,[5],88.8%
same,glutamate uptake change,[6],-1.58%
same,aggregation suppression score,[8],-0.303
same,inhibition,[9],-6.08% (inactive)
C=C1C2CCC3(C)C(c4ccoc4)OC(=O)CC13OC1CC(=O)C(C)(C)C(CC(=O)OC)C12C (stereo not given),inhibition,[9],-8.25% (inactive)
same,luciferase signal,[11],16 AU (inactive)
COC(=O)[C@H]1[C@H]2C[C@H]3c4[nH]c5cc(OC)ccc5c4CCN3C[C@H]2C[C@@H](OC(=O)c2cc(OC)c(OC)c(OC)c2)[C@@H]1OC,inhibition,[1],-6.47%
same,score,[2],1.04
same,rescue above control,[3],-3.75
same,cytochrome c release ratio,[4],1.13
same,inhibition of aggregation,[5],26.7%
same,glutamate uptake change,[6],8.81%
same,inclusion score,[7],2.5
same,aggregation suppression score,[8],0.976
same,inhibition,[9],0.174% (inactive)
same,luciferase signal,[11],92 AU (inactive)
N[C@H](C(=O)O)[C@@H]1CC(Cl)=NO1,inhibition,[1],-15.5%
same,score,[2],0.51
same,rescue above control,[3],-2.47
same,cytochrome c release ratio,[4],0.83
same,inhibition of aggregation,[5],25.5%
same,glutamate uptake change,[6],6.6%
same,inclusion score,[7],1
same,aggregation suppression score,[8],0.115
same,inhibition,[9],7.5% (inactive)
CCOC(=O)CCCCCCCCCCCCC1C=CCC1 (stereo not given),inhibition,[1],-0.73%
same,score,[2],-0.7
same,rescue above control,[3],-1.18
same,cytochrome c release ratio,[4],1.01
same,inhibition of aggregation,[5],55.1%
same,glutamate uptake change,[6],-2.82%
same,inclusion score,[7],2
same,aggregation suppression score,[8],0.251
same,inhibition,[9],2.03% (inactive)
same,luciferase signal,[11],116 AU (inactive)
NC(N)=NCCC[C@@H](NC(=O)[C@@H](N)Cc1ccc(O)cc1)C(=O)O,inhibition,[1],-8.49%
same,score,[2],1.34
same,rescue above control,[3],13.2
same,cytochrome c release ratio,[4],0.94
same,inhibition of aggregation,[5],77%
same,glutamate uptake change,[6],17.2%
same,inclusion score,[7],2
same,aggregation suppression score,[8],1.22
same,inhibition,[9],7.11% (inactive)
CC1=C(/C=C/C(C)=C/C=C/C(C)=C/C=C/C=C(C)/C=C/C=C(C)/C=C/C2=C(C)C(=O)[C@@H](O)CC2(C)C)C(C)(C)C[C@H](O)C1=O,inhibition,[9],-11.7% (inactive)
same,luciferase signal,[11],48 AU (inactive)
COc1cc(C)c(C(=O)Oc2cc(C)c(C(=O)O)c(O)c2C)c(O)c1C=O,inhibition,[9],2.14% (inactive)
same,luciferase signal,[11],120 AU (inactive)
CC(C)=CCc1c2c(c(O)c3c(=O)c(O)c(-c4ccccc4)oc13)C=CC(C)(C)O2,inhibition,[9],-4.34% (inactive)
same,luciferase signal,[11],64 AU (inactive)
COc1cc(OC)c2c(c1Cl)O[C@@]1(C(=O)CC(=O)C[C@H]1C)C2=O,inhibition,[9],4.62% (inactive)
same,luciferase signal,[11],48 AU (inactive)
CCCCCC/C=C\CCCCCCCc1cccc(O)c1C(=O)O,inhibition,[9],0.888% (inactive)
same,luciferase signal,[11],76 AU (inactive)
CC=C1[C@H]2C=C(C)C[C@]1(N)c1ccc(=O)[nH]c1C2,parasite load remaining,[10],62.9% (inactive)
same,viability,[10],72.6%
same,fluorescence ratio,[13],0.99 (inactive)
same,inhibition,[14],-2.84% (inactive)
same,inhibition,[15],-1.97% (inactive)
same,fluorescence ratio,[16],0.96 (inactive)
same,inhibition,[9],-0.222% (inactive)
same,luciferase signal,[11],44 AU (inactive)
CC(N)C(=O)NC(Cc1ccccc1)C(=O)O (stereo not given),inhibition,[1],17.1%
same,score,[2],1.2
same,rescue above control,[3],1.23
same,cytochrome c release ratio,[4],1.13
same,inhibition of aggregation,[5],77.8%
same,glutamate uptake change,[6],2.41%
same,inclusion score,[7],2
same,aggregation suppression score,[8],1.4
same,inhibition,[9],16.4% (inactive)
COc1ccc(-c2cc(=O)c3ccccc3o2)cc1,inhibition,[9],-3.26% (inactive)
same,luciferase signal,[11],112 AU (inactive)
